Compounds with a hit are over-represented: about 21% of the library has one in this group of screens.
SARS PLP yeast: SARS-CoV PLP inhibition in yeast. S. cerevisiae expressing SARS-CoV PLpro, growth rescue. Potency, µM (highest dose often 32.9 µM), most hits filed as activators. 330,000 compounds, 0.19% hits; calls by dose curve; note: nearly all actives have a fitted effect of over 55% in size
Pf growth 96h: P. falciparum growth inhibition at 96 hour, primary screen for plastid delayed-death inhibitors | 320,000 compounds, 6.9% hits | Potency, µM (doses to about 28.7 µM), actives largely listed as inhibitors | P. falciparum luciferase reporter growth, 96 h
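Erythrocytes infected with luciferase-expressing P. falciparum were dispensed at 2% hematocrit and 0.05% parasitemia (final), then incubated with compounds 96 hours at 37 C in 5% CO2. Luminescence after detection reagent addition reported growth.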
NS1 inh: blocks influenza NS1 protein function; AID 2326; Potency, µM (doses to about 46.1 µM); 270,000 compounds, 0.4% hits; calls by dose curve; note: actives are rising curves; nearly all actives have a fitted effect of over 50% in size
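Recovery from NS1-induced slow growth read by OD600 in budding yeast switched to galactose assay medium (pH 6.0, -URA) at 1:100 dilution. Compound 23 nl per well; the matching strain lacking NS1 serves as control.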
CHX counter: affects cycloheximide protein synthesis inhibition readout, counter-screen; max response, %; 300,000 compounds, 12% hits; cell reporter, cycloheximide protein synthesis inhibition counterscreen; AID 2314; in the data active = max response mostly above about 13%, no sharp cut-off; inactive = mostly below about 14%; note: read at 38.3 µM for the half of the compounds with a filed dose
Pf growth 48h: inhibits P. falciparum growth in the first generation, 48 h. P. falciparum luciferase growth in erythrocytes, 48 h. Potency, µM (doses to about 28.7 µM), most hits filed as inhibitors. 310,000 compounds, 5.9% hits. AID 504832
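In quantitative HTS format, infected erythrocytes bearing luciferase-reporter parasites were treated for a single generation at 37 C. Luminescence after adding detection reagent served as the growth measure.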
Shiga toxin inh: Shiga toxin inhibition; Vero cells, Shiga toxin protein synthesis inhibition reporter; inhibition, % at 38.7 µM; 290,000 compounds, 9.2% hits; in the data active = inhibition mostly above about 28%, no sharp cut-off; inactive = mostly below about 43%
A number is an active result; [ ] = dose if it differs, or a comment. Unless noted, calls come from the whole dose curve; as a rule, active = well fitted inhibition curve with a large enough effect; inconclusive = small, poorly fitted or top-dose-only effect, or another doubt; inactive = no such curve, though single readings can be large or run the other way.

Results for O=[N+]([O-])c1ccc(OCCO)nc1 ?
SARS PLP yeast: inactive; Pf growth 96h: inactive; NS1 inh: inactive; CHX counter: inactive; Pf growth 48h: inactive; Shiga toxin inh: inactive

How did CCCCOc1ccc(C(=O)Nc2ccc3c(c2)OCO3)cc1 do in these assays?
SARS PLP yeast: inactive; Pf growth 96h: inactive; CHX counter: 17.8; Pf growth 48h: inactive; Shiga toxin inh: inactive

What do the screens show for `Cc1ccc(S(=O)(=O)CCC(=O)OCC(=O)NC2CCS(=O)(=O)C2)cc1` (stereo not given)?
SARS PLP yeast: inactive; Pf growth 96h: inactive; Pf growth 48h: inactive

How did COc1ccccc1C(=O)N1N=C(c2ccc(NS(C)(=O)=O)cc2)CC1c1cccs1 (stereo not given) do in these assays?
SARS PLP yeast: inactive; Pf growth 96h: inactive; NS1 inh: inactive; CHX counter: inactive; Pf growth 48h: inactive[0.00184 µM]; Shiga toxin inh: inactive

Results for O=C(COc1ccc(F)cc1Br)NCCCN1CCCC1=O ?
SARS PLP yeast: inactive

What do the screens show for `COc1ccc(S(=O)(=O)NCC(=O)N(Cc2ccco2)C(C(=O)NC(C)(C)C)C(C)C)cc1` (stereo not given)?
SARS PLP yeast: inactive; Pf growth 96h: inconclusive; NS1 inh: inactive; CHX counter: inactive; Pf growth 48h: inactive; Shiga toxin inh: inactive

How did CC(C)OCCCNc1ncc2c(n1)CC(c1ccccc1)CC2=O (stereo not given) do in these assays?
SARS PLP yeast: inactive; Pf growth 96h: inactive; CHX counter: inactive; Pf growth 48h: inconclusive; Shiga toxin inh: inactive

Results for COc1ccc(-c2cc(C(=O)NCC(c3ccco3)N(C)C)c3ccccc3n2)cc1OC (stereo not given) ?
SARS PLP yeast: inactive; Pf growth 96h: inconclusive; Pf growth 48h: inconclusive

Results for Cc1cc(C)c(NC(=O)NC(=O)c2ccc(F)cc2)c(C)n1 ?
SARS PLP yeast: inactive; NS1 inh: inactive; CHX counter: 28; Pf growth 48h: inactive; Shiga toxin inh: 34

Results for Cc1ccc(OCC(=O)Nc2ccc(S(=O)(=O)N3CCCC3)cc2)cc1 ?
SARS PLP yeast: inactive; Pf growth 96h: inactive; NS1 inh: inactive; CHX counter: inactive; Pf growth 48h: inactive; Shiga toxin inh: inactive

Results for Cc1ccc2nc(Nc3ccc(C)c(Cl)c3)c3nncn3c2c1 ?
SARS PLP yeast: inactive; Pf growth 96h: inactive; NS1 inh: inactive; CHX counter: inactive; Pf growth 48h: inconclusive; Shiga toxin inh: inactive

How did C[C@@H](C(=O)O)c1cccc(C(=O)c2ccccc2)c1 do in these assays?
Pf growth 96h: inactive; Pf growth 48h: inactive

What do the screens show for `Cc1ccccc1CNC(=O)Cc1cccs1`?
SARS PLP yeast: inactive; Pf growth 96h: inactive; CHX counter: 44; Pf growth 48h: inactive; Shiga toxin inh: 50

Results for CN(C)CCNc1ncnc2c1sc1nc(-c3ccccc3)c3c(c12)CCCC3 ?
SARS PLP yeast: inactive; Pf growth 96h: inactive; NS1 inh: inactive; CHX counter: inactive; Pf growth 48h: inconclusive; Shiga toxin inh: inactive

How did CN1CCN(S(=O)(=O)c2ccc(Cc3ccc(S(=O)(=O)N4CCN(C)CC4)cc3)cc2)CC1 do in these assays?
SARS PLP yeast: inactive; Pf growth 96h: 11.7µM; NS1 inh: inactive; CHX counter: inactive; Pf growth 48h: inconclusive; Shiga toxin inh: inactive

What do the screens show for `COc1ccc(-c2coc3cc(OC)cc(OC)c3c2=O)cc1`?
SARS PLP yeast: inactive; Pf growth 96h: inactive; NS1 inh: inactive; CHX counter: 34.2; Pf growth 48h: inactive; Shiga toxin inh: 49.0

Results for O=C(COC(=O)c1ccccc1Cl)NCCC1=CCCCC1 ?
SARS PLP yeast: inactive; Pf growth 96h: inactive; CHX counter: 31.1; Pf growth 48h: inactive; Shiga toxin inh: 82.8

How did CCN(CC)CCCNC(=O)C1CCN(c2ncnc3c2sc2cccc(F)c23)CC1 do in these assays?
SARS PLP yeast: inactive; Pf growth 96h: 1.9µM; NS1 inh: inactive; CHX counter: inactive; Pf growth 48h: inconclusive; Shiga toxin inh: inactive

What do the screens show for `S=C(NCCc1ccc(Cl)cc1)NC1CCCCC1`?
SARS PLP yeast: inactive; Pf growth 96h: inconclusive; NS1 inh: inactive; CHX counter: 56; Pf growth 48h: inactive; Shiga toxin inh: 103

How did Cc1cccc(N(C)C(=O)c2cnn(-c3ccccc3)c2C)c1 do in these assays?
SARS PLP yeast: inactive; Pf growth 96h: inactive; NS1 inh: inactive; CHX counter: 23.8; Pf growth 48h: inactive; Shiga toxin inh: 39.9

Results for Cc1cccc(N=C2NC(=O)/C(=C3/C(=O)N(C)c4ccccc43)S2)c1C ?
SARS PLP yeast: inactive; Pf growth 96h: inactive; NS1 inh: inactive; CHX counter: inactive; Pf growth 48h: inactive; Shiga toxin inh: inactive
